# PglD inh = blocks C. jejuni PglD acetyltransferase activity. AID 602405. inhibition, % at 12.5 µM. purified PglD enzyme, DTNB colorimetric CoA detection. 0.098% of 360,000 active; in the data active = inhibition above about 16%, passing the limit was not always enough
# NSD2 HMT inh = inhibitors of human histone methyltransferase NSD2. NSD2 peptide methylation, AlphaScreen, 120 min. inhibition, % at 12.5 µM. 0.54% of 310,000 active; in the data active = inhibition above about 50%
# F508del corr = CFTR F508del correction in bronchial cells; CFBE cells, YFP halide quenching; stimulated with forskolin plus potentiator P3; % fluorescence drop versus neutral controls; activity (quench increase), % at 7.58 µM; 0.36% of 350,000 active;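 active = mean added fluorescence quench of at least 8% versus neutral control, with both replicates also reaching 8%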;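 note: cells transiently co-express mutant CFTR-F508del with the halide-sensitive YFP; corrector assay measuring rescue of mutant channel to the surface after 24 h compound exposure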
# ALR inh = blocks human ALR sulfhydryl oxidase activity. P55789. purified ALR, DTT oxidation, H2O2 HRP-luminol luminescence. inhibition, % (test concentration not listed). 3.8% of 290,000 active. AID 485317;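 active = mean replicate inhibition above about 79%, with every replicate also reaching it, limit read from the data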
# Target sequence (P55789 whole entry, looked up): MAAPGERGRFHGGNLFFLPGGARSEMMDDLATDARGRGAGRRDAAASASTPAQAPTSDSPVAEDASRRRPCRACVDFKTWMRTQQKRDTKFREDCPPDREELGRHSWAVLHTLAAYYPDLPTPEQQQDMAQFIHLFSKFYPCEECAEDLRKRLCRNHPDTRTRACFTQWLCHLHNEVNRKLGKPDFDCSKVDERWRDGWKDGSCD
# CASP6 VEID inh = caspase-6 (human) enzyme inhibition; purified caspase-6, Z-VEID-R110 cleavage fluorescence; 0.53% of 350,000 active; inhibition, % at 12.5 µM;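 active = mean inhibition across replicates at least about 35%, with every replicate also reaching that limit, limit read from the data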
# Target sequence (P55212 24-179 limits assumed): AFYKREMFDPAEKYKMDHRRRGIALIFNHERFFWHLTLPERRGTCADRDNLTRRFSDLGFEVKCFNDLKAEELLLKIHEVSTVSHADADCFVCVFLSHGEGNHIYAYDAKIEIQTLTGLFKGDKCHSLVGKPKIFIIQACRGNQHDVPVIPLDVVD
# Target sequence (P55212 194-293 limits assumed): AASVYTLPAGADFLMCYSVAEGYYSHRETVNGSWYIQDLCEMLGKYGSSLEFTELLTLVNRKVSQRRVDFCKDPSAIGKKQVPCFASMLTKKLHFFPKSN
# Env fusion inh = inhibitors of HIV Env-mediated cell fusion; HeLa-JRFL Env/CEM21 cell fusion, luciferase; inhibition, % at 12.3 µM; 1.1% of 360,000 active;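 active = mean replicate inhibition score of at least 50 and every replicate individually at or above 50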
# A number is an active result; – = inactive; · = not tested or not shown; [ ] = remark or other dose. In the library only some 4.1% were active in any assay of this set; here they are far more common.
SMILES,PglD inh,NSD2 HMT inh,F508del corr,ALR inh,CASP6 VEID inh,Env fusion inh
O=C1NC(=S)N(c2ccc(F)cc2)C(=O)/C1=C/c1ccco1,·,·,·,92.6,·,·
O=C1NC(=O)C(=Cc2ccc(-c3ccc(Cl)cc3)o2)C(=O)N1,–,·,·,94,·,·
COC(=O)[C@@H]1[C@@H](CO)[C@@H]2Cn3c(ccc(-c4ccccc4F)c3=O)[C@H]1N2Cc1ccncc1,–,·,–,·,–,·
CSCCC(c1nnnn1Cc1ccccc1)N1CCC(n2c(=O)[nH]c3ccccc32)CC1 (centres undefined),–,·,–,·,–,–
OC[C@H]1Nc2ccc(C#Cc3cccnc3)cc2[C@H]2NCC[C@H]21,·,·,–,·,–,·
COc1ccc(N=Cc2c(O)n(-c3ccc(C)cc3)c(=O)[nH]c2=O)cc1,·,–,–,–,–,–
Cc1ccc(OCCn2cccc2/C=C2/C(=O)NC(=O)N(Cc3ccco3)C2=O)cc1,·,–,–,–,76,–
COc1ccc(CC2C(=O)NC(C)C(=O)N(C)C3C(=O)N(C)C(Cc4ccc(O)c(c4)Oc4ccc(cc4)C3O)C(=O)NC(C)C(=O)NC(C)C(=O)N2C)cc1 (centres undefined),·,–,–,·,–,70.2
O=C1NC(=S)N(c2ccc(F)cc2)C(=O)/C1=C\c1ccoc1,–,·,·,·,·,·
CCN1[C@@H]2c3ccc(-c4cccc(C(=O)N(C)C)c4)c(=O)n3C[C@H]1[C@H](CO)[C@H]2C(=O)OC,–,·,–,·,–,·
CC(C(=O)c1c[nH]c2ccccc12)N1CCN(C(=O)c2ccco2)CC1 (centres undefined),·,–,–,–,–,–
CN1CCN(c2ccc([N+](=O)[O-])c3no[n+]([O-])c23)CC1,–,97,18,–,–,–
Cc1ccc(/C=C2\C(=O)NC(=S)N(c3cccc(F)c3)C2=O)o1,–,·,–,–,48.2,–
O=C1NC(=O)N(Cc2ccccc2Cl)C(=O)/C1=C/c1cccs1,–,–,–,97,–,–
CCCN1[C@@H]2c3cccc(=O)n3C[C@H]1[C@H](CO)[C@H]2C(=O)N(C)C,–,·,·,·,–,–
CC=Cc1ccc2n(c1=O)C[C@@H]1[C@@H](CO)[C@H](C(=O)O)[C@H]2N1S(=O)(=O)c1ccccc1C (mixture of isomers),–,·,–,·,–,·
O=C1NC(=O)C(=Cc2ccc(-c3ccc(F)cc3O)o2)C(=O)N1,–,·,–,98,–,·
CN1CCN(c2c(N)c(=O)oc3ccccc23)CC1,–,–,–,98.7,–,·
COc1ccc(CCN(C)Cc2ccc(F)cc2F)cc1OC,–,·,·,–,·,–
CCOC(=O)C1CCN(/C=C2/C(=O)NC(=O)N(Cc3ccco3)C2=O)CC1,–,–,·,–,55,·
COc1cccc(-c2ccc([C@@H]3[C@H](CO)N4CCCCN(C(=O)Cc5ccncc5)C[C@@H]34)cc2)c1,–,·,–,·,–,·
CCOC(=O)c1ccccc1NC(=O)c1c(O)[nH]c(=S)[nH]c1=O,–,·,–,92,–,–
O=C1NC(=O)N(Cc2ccco2)C(=O)/C1=C/C=C/c1ccco1,·,·,–,–,88.2,–
COc1ccc2c(c1OC)CN1CCc3cc4c(cc3[C@H]1C2)OCO4,–,·,·,–,·,·
C[C@H](CO)N1C[C@H](C)[C@H](CN(C)C(=O)Oc2ccccc2)OCc2ccccc2-c2c(n(C)c3ccccc23)C1=O,·,·,–,·,–,·
SMILES,PglD inh,NSD2 HMT inh,F508del corr,ALR inh,CASP6 VEID inh,Env fusion inh
CC(Cc1ccccc1Sc1ccc(O)cc1)N(C)C (centres undefined),·,–,·,99,·,·
O=C1NC(=O)N(c2ccccc2)C(=O)/C1=C/C=C/c1ccco1,–,·,–,97.2,–,–
CN1C(=O)/C(=C/C=C/c2ccco2)C(=O)NC1=S,·,·,–,–,76.0,–
O=C(O)[C@H]1[C@H](CO)[C@H]2Cn3c(ccc(-c4ccccc4)c3=O)[C@@H]1N2C(=O)C1CCCCC1,–,·,–,·,–,·
COC(=O)[C@H]1[C@H](CO)[C@H]2Cn3c(ccc(-c4ccc(OC)cc4)c3=O)[C@@H]1N2C(=O)c1ccccc1F,–,·,–,·,–,·
O=C(O)[C@@H]1[C@@H](CO)[C@@H]2Cn3c(ccc(-c4cccc(F)c4)c3=O)[C@H]1N2CCc1ccccc1,–,·,–,·,–,·
CC=Cc1ccc2n(c1=O)C[C@@H]1[C@@H](CO)[C@H](C(=O)OC)[C@H]2N1S(=O)(=O)c1cccc(C)c1 (mixture of isomers),–,·,·,·,–,61[16.7 µM]
CCN(CC)C(=O)c1ccc(NC(=O)c2cccc(C(F)(F)F)c2)cc1,–,–,–,–,–,–
CCCC#Cc1ccc([C@@H]2[C@H]3CN(C(=O)Cc4ccccn4)CCCCN3[C@H]2CO)cc1,–,·,–,·,–,·
Cc1ccc(-n2c(O)c(/C=N/Nc3ccccc3)c(=O)[nH]c2=O)cc1C,·,–,–,99.0,–,–
CCN(CCCl)c1cc(CN(C)C)cc(NC(=O)c2ccc(C(=O)Nc3cc(CN(C)C)cc(N(CC)CCCl)c3)cc2)c1,·,–,–,·,–,88.7
COc1cccc(CN2CC3(C2)[C@H](c2ccccc2)[C@H](CO)N3C(=O)Cc2ccccc2)c1,·,·,–,·,–,·
C[C@H](N)CN1CCc2ccc(Br)cc21,–,·,–,99,–,–
Cc1ccccc1S(=O)(=O)N1[C@@H]2c3ccc(-c4cccnc4)c(=O)n3C[C@H]1[C@H](CO)[C@H]2C(=O)O,–,·,–,·,–,·
O=C1NC(=O)C(=Cc2ccc(-c3ccc(S(=O)(=O)N4CCOCC4)cc3)o2)C(=O)N1,–,·,–,92,–,–
CN(C)CC#Cc1ccc([C@@H]2[C@H]3CN(C(=O)Cc4ccccn4)CCCCN3[C@H]2CO)cc1,–,·,–,·,–,·
Cc1ccc(/C=C2\C(=O)NC(=O)N(Cc3ccccc3Cl)C2=O)o1,·,–,–,99,51,–
O=C(Cc1ccccn1)N1CCCCN2[C@H](CO)[C@@H](c3ccc(C#Cc4ccccc4)cc3)[C@H]2C1,–,·,–,·,–,·
CCN(CC)c1ccc(N=Cc2c(O)n(-c3cc(OC)ccc3OC)c(=O)[nH]c2=O)cc1,–,–,·,95.1,·,·
O=C(O)c1ccc([N+](=O)[O-])c([N+](=O)[O-])c1,–,–,–,·,41,–
Cc1cccc(N2C(=O)NC(=O)/C(=C\C=C\c3ccco3)C2=O)c1,·,·,–,–,–,–
Cc1cccc(C)c1-n1nnnc1C(c1cccs1)N1CCC(n2c(=O)[nH]c3ccccc32)CC1 (centres undefined),–,·,–,·,–,–
COC(=O)[C@@H]1[C@@H](CO)[C@@H]2Cn3c(ccc(-c4cccc(OC)c4)c3=O)[C@H]1N2CC1CC1,–,·,·,·,–,·
COc1ccc(N/N=C/c2c(O)n(-c3cccc(C)c3)c(=O)[nH]c2=O)cc1,–,–,–,98.9,–,–
O=C(O)CCn1cc(C=C2C(=O)NC(=O)NC2=O)c(-c2cc3ccccc3oc2=O)n1,·,–,–,97,–,–
COC(=O)[C@H]1[C@H](CO)[C@H]2Cn3c(ccc(C4=CCCC4)c3=O)[C@@H]1N2CC1CCCC1,·,·,–,·,–,·
COc1ccc(N/N=C/c2c(O)n(-c3ccc(C)c(C)c3)c(=O)[nH]c2=O)cc1,·,–,·,98.9,·,–

# Bioassay records deposited in PubChem by Broad Institute.
